Source: PubChem BioAssay
This is a sample that favours compounds with a hit; in the whole collection about 6.2% have one here.
HCMV antiviral: blocks human cytomegalovirus replication; HFF cells, HCMV-luciferase reporter, 72 h; hits give low values; activity change, negative = inhibition, % at 57.5 µM; hit rate 4.5% among 410,000; AID 1259415; in the data active = activity change below about -60%; inconclusive = no clear call, values can overlap the other calls; inactive = above about -39%
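Luciferase read-out from HCMV-luciferase-infected HFFs (MOI 1 PFU/cell) 72 h post infection at 37C; compounds added after 16 h cell attachment; activity normalized between buffer-only basal and Salinomycin (10uM) inhibitor controls.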
FMDV inh: foot and mouth disease virus antiviral activity; FMDV antiviral cell-based qHTS; Potency, µM (doses to about 57.9 µM), inactives show at the highest dose activity change, negative = inhibition, usual class: inhibitors; hit rate 1.2% among 410,000; AID 1159524; calls by dose curve; tested in HEK293T cells; also: read-out not given here; potency is read from the fitted curve at half-maximal effect; nearly all actives have a fitted effect of over 45% in size
MARV entry inh: Marburg virus entry inhibition. hit rate 1.8% among 300,000. Marburg virus pseudotyped entry inhibition, cell reporter. AID 540276. Potency, µM (highest dose often 37.8 µM), for the others: at the highest dose activity change, negative = inhibition, hits mostly inhibitors; calls by dose curve; tested in HEK293 cells; also: potency is read from the fitted curve at half-maximal effect
Lassa entry inh: Lassa virus entry inhibition | Lassa virus pseudotype entry inhibition, cell reporter | hit rate 1.2% among 300,000 | AID 540256 | Potency, µM (titrated, usually from 37.9 µM), inactives show at the top dose activity change, negative = inhibition, actives largely listed as inhibitors; calls by dose curve; tested in HEK293 cells; also: potency is read from the fitted curve at half-maximal effect; nearly all actives have a fitted effect of over 50% in size
* hit, by the source's call; [ ] = remark or other dose. % is scaled to controls: 0 for no effect and ±100 for the full control effect.

`Cc1ccc(NC(=O)CSc2ncc3c(n2)-c2ccccc2N(Cc2cccc(F)c2)S3(=O)=O)cc1F` gave HCMV antiviral 5.1, FMDV inh -19.2% and Lassa entry inh 20.6%[46.1 µM].
`CCOC(=O)C1=C[C@@H](C(C)(C)C)N(S(=O)(=O)c2ccc(OC)cc2)[C@H]1c1ccccc1` gave HCMV antiviral -34.2 and FMDV inh -29.0%.
For Cc1c(C)n(CCN(C)C)c2ncnc(NCc3ccccc3)c12 the results were HCMV antiviral -20.1, FMDV inh -3.9%, MARV entry inh -26.7% and Lassa entry inh 0.1%.
CC(=O)c1cccc(NC(=S)N2CCN(CCN3C(=O)c4cccc5cccc(c45)C3=O)CC2)c1 was read as HCMV antiviral -79.5*, FMDV inh -12.3%, MARV entry inh inconclusive and Lassa entry inh 3.9%[46.1 µM].
`Fc1cccc(NC(=S)NCCc2ccccc2)c1` gave HCMV antiviral -78.6*, FMDV inh 6.4%, MARV entry inh inconclusive and Lassa entry inh inconclusive.
`CC(=O)N1CCN(CC(=O)Nc2ccccc2Sc2ccc(Cl)cc2)CC1` gave HCMV antiviral -70.7*, FMDV inh inconclusive, MARV entry inh -13.7% and Lassa entry inh 5.01µM*.
`CC1(C(=O)NS(=O)(=O)c2ccc(Cl)s2)CCN1C(=O)CCc1ccccc1` (stereo not given) gave HCMV antiviral 36.5 and FMDV inh 24.2%.
`O=C(Nc1ccc2c(c1)CCCN2C(=O)c1cccs1)c1c(F)cccc1Cl` gave HCMV antiviral -79.2* and FMDV inh inconclusive.
`CN1C(=O)c2ccccc2Sc2ccc(NC(=O)N3CCN(c4cccc(Cl)c4)CC3)cc21` gave HCMV antiviral inconclusive, FMDV inh -12.8%, MARV entry inh 11.2µM* and Lassa entry inh inconclusive.
`COc1ccc(-c2cc(-c3ccccc3)n3ncnc3n2)cc1` gave HCMV antiviral 11.1, FMDV inh inconclusive, MARV entry inh inconclusive and Lassa entry inh -22.6%.
`Cn1c(/C=N/c2nc3ccccc3[nH]2)nc2ccccc21` gave HCMV antiviral -104.3*, FMDV inh 46.4%, MARV entry inh -9.2% and Lassa entry inh -16.8%.
Screening C[C@H]1[C@H](OC(=O)CCC(=O)NCc2ccc(C(=O)O)cc2)O[C@@H]2O[C@@]3(C)CC[C@H]4[C@H](C)CC[C@@H]1C24OO3 returned FMDV inh 15.0%, MARV entry inh inconclusive and Lassa entry inh inconclusive.
Screening COc1cccc(CNC(=O)Cn2cccc2C(=O)c2ccccc2C)c1 returned HCMV antiviral 4.1, FMDV inh 10.0%, MARV entry inh 6.0%[46.1 µM] and Lassa entry inh 13.9%[46.1 µM].
`N#CC1=C(N)OC2=C(CCc3ccccc32)C1c1ccccc1` (stereo not given) gave HCMV antiviral -92.5*, FMDV inh inconclusive, MARV entry inh inconclusive and Lassa entry inh inconclusive.
C[C@@]12C(=O)OC(=O)[C@@]1(C)[C@H]1CC[C@@H]2O1 was read as MARV entry inh 3.26µM*.
For CCC(=O)N1CCc2cc(S(=O)(=O)N(CC)c3cccc(C)c3)ccc21 the results were HCMV antiviral -20.7, FMDV inh 0.0%, MARV entry inh -3.4% and Lassa entry inh inconclusive.
`COc1ccc(S(=O)(=O)N2CCN(c3cc(-c4ccccc4)nc4ncnn34)CC2)cc1` gave HCMV antiviral -73.5*, FMDV inh inconclusive, MARV entry inh inconclusive and Lassa entry inh inconclusive.
For Cc1noc2ncnc(Sc3ccc(Cl)cc3)c12 the results were HCMV antiviral -79.2*, FMDV inh inconclusive, MARV entry inh inconclusive and Lassa entry inh -20.3%.
COc1ccc(NC(=O)N2CCN(c3ccc([N+](=O)[O-])cc3)CC2)cc1OC was read as HCMV antiviral -34.2, FMDV inh -28.5%, MARV entry inh inconclusive and Lassa entry inh inconclusive.
For O=[N+]([O-])c1cccc2c([As](=O)(O)O)cccc12 the results were HCMV antiviral -73.5*, FMDV inh -5.1%, MARV entry inh -6.1%[46.1 µM] and Lassa entry inh 8.6%[46.1 µM].
Screening O=C1N/C(=N/O)S/C1=C/c1cccc([N+](=O)[O-])c1 returned HCMV antiviral -9.4, FMDV inh 10.6%, MARV entry inh 4.2%[46.1 µM] and Lassa entry inh 0.4%.
COc1ccccc1/C=C/C=N/n1c(-c2ccc(C)cc2)n[nH]c1=S was read as HCMV antiviral 29.3, FMDV inh 10.4%, MARV entry inh inconclusive and Lassa entry inh 3.66µM*.
`O=C1C(SCCO)=C(SCCO)C(=O)c2ccccc21` gave HCMV antiviral -95.0*, FMDV inh 10µM*, MARV entry inh 3.98µM* and Lassa entry inh 2.59µM*.
For Cc1ccc(NC(=O)CSc2nnc(-c3cc4occc4n3C)n2-c2ccccc2C)c(Cl)c1 the results were HCMV antiviral -25.2, FMDV inh -3.0% and Lassa entry inh 8.2%[46.1 µM].
Screening Cc1ccc(-n2c(Cl)c(Cl)nc(Cl)c2=O)cc1 returned FMDV inh 7.08µM*, MARV entry inh inconclusive and Lassa entry inh 7.31µM*.
For O=C(N/N=C/c1ccc(Sc2nc3ccccc3[nH]2)o1)c1ccncc1 the results were HCMV antiviral inconclusive, FMDV inh -21.5%, MARV entry inh 21.0% and Lassa entry inh inconclusive.
Nc1ccc(C#Cc2ccccc2)cc1 was read as HCMV antiviral -14.3, FMDV inh 16.7%, MARV entry inh -21.9% and Lassa entry inh 19.4%.
For CCC1C(c2cc(OC)c(OC)c(OC)c2)c2cc3c(cc2OC1N1CCCC1)OCO3 (stereo not given) the results were HCMV antiviral -2.6, FMDV inh -7.7%, MARV entry inh inconclusive and Lassa entry inh 8.91µM*.
Cc1ccc(Sc2ncnc3onc(C)c23)cc1 was read as HCMV antiviral 64.3, FMDV inh 17.8µM*, MARV entry inh inconclusive and Lassa entry inh -3.6%.
O=C(NCCc1c[nH]c2ccccc12)/C(=C\c1cccnc1)NC(=O)c1ccccc1Br was read as HCMV antiviral 6.3 and FMDV inh 3.55µM*.
`COc1ccc(-c2cnc3c(NC=O)cc(-c4ccc(N(C)C)cc4)cn23)cc1OC` gave HCMV antiviral 19.3.
For O=C(Nc1ccccc1F)N1CC(=O)N2[C@H](CO)[C@H](c3ccc(Br)cc3)[C@@H]2C1 the results were HCMV antiviral 18.0.
`O=C(c1ccc(C(F)(F)F)cc1)N(Cc1cc2ccc(F)cc2nc1N1CCOCC1)C1CC1` gave FMDV inh 2.2%.
`CCOC(=O)N1CCN(S(=O)(=O)c2ccc(C)cc2)C1c1ccc(OC)cc1` (stereo not given) gave HCMV antiviral -17.0, FMDV inh -8.0%, MARV entry inh inconclusive and Lassa entry inh 23.1µM*.
For COc1cccc(N2CCN(C(=O)c3oc4ccccc4c3NC(=O)CCc3cc(OC)no3)CC2)c1 the results were HCMV antiviral -61.5*, FMDV inh 41.8%, MARV entry inh -20.2%[46.1 µM] and Lassa entry inh -28.7%[46.1 µM].
CC(C)(CNC(=S)NCCc1ccccc1)CNC(=S)NCCc1ccccc1 was read as HCMV antiviral -93.4*, FMDV inh inconclusive, MARV entry inh inconclusive and Lassa entry inh inconclusive.
CCOC(=O)N1CCN(S(=O)(=O)c2ccc(C)cc2)C1c1ccccc1 (stereo not given) was read as HCMV antiviral 16.8, FMDV inh inconclusive, MARV entry inh -16.6%[46.1 µM] and Lassa entry inh -8.9%.
